Screening data as filed in PubChem BioAssay.
Only some compounds are listed: those with a hit (about 1.6% of all), similar ones and a draw of the others.
KCNQ2 pot = potentiators of rat KCNQ2 potassium channel. CHO-K1 KCNQ2, FluxOR thallium flux fluorescence; hits give high values. B-score at 10 µM. 0.54% of 310,000 active;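 active = fluorescence ratio B-score at least 3 SD of library B-scores, with initial fluorescence B-score within 3 of them, cut at about 5.3 in these data; same plate scores as AID 2156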;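 note: B-score of peak minus minimum over baseline fluorescence ratio after K+ and Tl+ stimulus; positive B-score means potentiation of KCNQ2 with more thallium influx and brighter signal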
Target sequence (O88943 whole entry, looked up): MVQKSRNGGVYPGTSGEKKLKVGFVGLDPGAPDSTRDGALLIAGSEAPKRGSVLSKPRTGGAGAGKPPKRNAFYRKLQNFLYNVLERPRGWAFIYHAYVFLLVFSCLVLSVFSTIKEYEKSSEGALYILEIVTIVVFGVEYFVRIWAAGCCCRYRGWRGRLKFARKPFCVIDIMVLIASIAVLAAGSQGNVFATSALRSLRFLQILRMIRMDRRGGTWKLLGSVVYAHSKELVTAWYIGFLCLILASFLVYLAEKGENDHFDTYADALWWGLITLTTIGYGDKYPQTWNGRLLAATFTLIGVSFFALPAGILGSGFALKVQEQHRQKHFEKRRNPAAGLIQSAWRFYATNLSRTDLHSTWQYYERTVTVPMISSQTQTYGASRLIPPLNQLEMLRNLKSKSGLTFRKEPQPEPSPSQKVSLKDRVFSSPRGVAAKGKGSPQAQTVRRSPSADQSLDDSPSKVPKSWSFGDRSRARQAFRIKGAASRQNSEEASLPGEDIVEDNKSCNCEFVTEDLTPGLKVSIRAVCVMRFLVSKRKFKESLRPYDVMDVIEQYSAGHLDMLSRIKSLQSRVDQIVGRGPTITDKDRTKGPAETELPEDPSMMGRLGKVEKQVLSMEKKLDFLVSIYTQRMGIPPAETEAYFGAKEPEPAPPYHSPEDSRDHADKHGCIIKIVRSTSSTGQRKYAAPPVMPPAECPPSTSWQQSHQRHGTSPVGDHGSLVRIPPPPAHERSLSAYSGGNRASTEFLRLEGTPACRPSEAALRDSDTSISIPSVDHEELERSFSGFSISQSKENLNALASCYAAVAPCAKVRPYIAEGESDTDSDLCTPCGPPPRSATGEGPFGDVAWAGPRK
KCNQ2 block = rat KCNQ2 potassium channel inhibitors, primary screen, cell-based, CHO-K1, FluxOR thallium flux, B-score; 1.1% of 310,000 active; Potassium voltage-gated channel subfamily KQT member 2 (Rattus norvegicus), O88943; 20 min; hits give low values; B-score at 10 µM; AID 2156, 2009;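 active = fluorescence ratio B-score at most minus 3 library SDs, with starting brightness B-score within 2 library SDs, cut at about -5.5 in these data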
Hits are given with their value; – = inactive; · = no result shown.

SMILES	KCNQ2 pot	KCNQ2 block
C/C(=C/c1ccccc1)C(=O)N1CCN(c2ccccc2F)CC1	·	–
NNC(=O)CN1C(=O)Nc2ccc(Cl)cc2C1c1ccccc1 (centres undefined)	–	–
COc1ccc(C(CNC(=O)COc2ccccc2C)N2CCCC2)cc1 (centres undefined)	·	–
C(#Cc1ccccc1)CN1CCN(c2ccccn2)CC1	–	–
Cc1cccc(NC(=O)CCCn2cc([N+](=O)[O-])cn2)n1	–	–
Cc1oc2cc(Br)c(O)c(Br)c2c1-c1ccccc1	·	–
CC1(C)Cc2cccc(OCC(=O)N3CCN(c4ccccc4Cl)CC3)c2O1	–	-6.2
CCOC(=O)C(NC(=O)C1CCCN1C(=O)OCc1ccccc1)C(=O)OCC (centres undefined)	–	–
COc1ccc(/C=C/c2nc(-c3ccccc3O)n[nH]2)cc1OC	10.2	–
CC(C)CCN(C(=S)Nc1cccc(C(F)(F)F)c1)C(C)c1ccccn1 (centres undefined)	–	-6.12
Cc1ccc(CNC(=O)c2cc(=O)c3ccccc3o2)cc1	–	–
CCO/C(C)=N/n1c2nc3ccccc3nc2c2c(=O)n(Cc3ccccc3Cl)c(C)nc21	–	-8.4
CCOC(=O)C1(c2ccccc2)NC(c2ccccc2C)C2C(=O)N(c3ccc4c(c3)OCO4)C(=O)C21 (centres undefined)	–	-7
COc1ccccc1-c1cc(C(=O)N2CCN(c3ccccc3)CC2)no1	·	–
C[C@@H](C(=O)Nc1cccnc1)n1c(=O)[nH]c2ccccc2c1=O	–	–
CCCN1C(=O)/C(=C/c2ccc(C)s2)SC1=Nc1ccc(OC)cc1	–	-6.2
CN1CCN(CC(O)Cn2c3ccccc3c3ccccc32)CC1 (centres undefined)	·	–
O=C(CCCN1C(=O)/C(=C\c2ccccc2)SC1=S)Nc1ccc(O)cc1	·	–
O=C(COC(=O)C1(c2ccc(F)cc2)CCCC1)Nc1ncc(C(F)(F)F)cc1Cl	–	-6.98
Cc1c(C#N)c2ccccc2n1CC(=O)NC(C)c1ccccc1 (centres undefined)	·	–
CCCOc1ccccc1NC(=O)c1c(-c2ccccc2)noc1C	–	-6.06
CCOc1ccc2oc(C(=O)NC3CCN(Cc4ccccc4)CC3)c(C)c2c1	–	–
COc1ccc(-c2csc3ncnc(N4CCN(S(=O)(=O)c5ccc(Cl)s5)CC4)c23)cc1	–	-7.55
O=C(CSCc1ccccc1)N1CCN(c2cccc(C(F)(F)F)c2)CC1	–	-6.5
CCOC(=O)CCSc1nc(C)cc(C(F)(F)F)c1C#N	–	-5.74
SMILES	KCNQ2 pot	KCNQ2 block
COc1ccc(CCNC(=O)C2Cc3ccccc3C(=O)O2)cc1 (centres undefined)	·	–
O=c1c2ccccc2nc(-c2ccco2)n1/N=C/c1ccco1	–	–
Cc1cccc2sc(NC(=O)c3ccc(NS(=O)(=O)c4cccs4)cc3)nc12	–	–
Fc1ccc(NC(=S)N2CCCCC2)cc1	–	–
Cc1ccc(S(=O)(=O)NC(CC(C)C)C(=O)Oc2ccc3c4c(c(=O)oc3c2)CCC4)cc1 (centres undefined)	–	-7.9
Cc1cc(Sc2ncnc(N)c2[N+](=O)[O-])ncn1	–	-5.87
O=C(COc1cccc(C(F)(F)F)c1)NCC(c1ccco1)N1CCCCC1 (centres undefined)	–	-5.6
Cc1nc(SCC(=O)NCc2ccc(F)cc2)c2c(=O)n(C)c(=O)n(C)c2n1	–	–
CCSc1nnc(NC(=O)CC)s1	–	–
CC(=O)Nc1ccc(NC(=O)C(C)Oc2ccc(Cl)cc2Cl)cc1 (centres undefined)	–	–
CCN(CC)S(=O)(=O)c1ccc(N2CCOCC2)c(NC(=O)COc2ccc(Cl)cc2)c1	–	-6.56
Cc1cccc(N(C(=O)Cn2nnc3ccccc32)C(C(=O)NC(C)(C)C)c2ccsc2)c1 (centres undefined)	–	–
O=C(NCc1ccccn1)c1ccccc1OCc1ccc(F)cc1	–	-6.4
COc1cc(C2CC(=O)c3c(O)cc(O)cc3O2)ccc1O (centres undefined)	·	–
COCCn1c(SCC(=O)Nc2ncc(C)s2)nc2sc3c(c2c1=O)CCC3	–	–
O=C(NCc1ccccc1Cl)C1(S(=O)(=O)c2ccc(Cl)cc2)CC1	–	-5.7
CN(C)c1ccc(C=NC(CO)C(O)c2ccc([N+](=O)[O-])cc2)cc1 (centres undefined)	·	–
CC(C)(C)C1CCC(N2CCN(c3ccccc3)CC2)CC1 (centres undefined)	–	–
CCOc1ccc2nc(N3C(=O)/C(=C/c4ccccc4)NC3=S)sc2c1	20	–
C[C@]1(C(=O)NCCN2CCOCC2)C=C[C@@H](Cc2ccccc2)N1C(=O)c1ccccc1	–	–
CC(=O)NCc1cc(-c2nn(C)c(=O)c3ccccc23)ccc1C	–	–
CCOC(=O)CSc1nnc(CSc2nc3ccccc3s2)n1C	–	–
CCOC(=O)c1c(N)sc(C(=O)OC)c1C	–	–
Cc1ccc(C2CC(c3cccc(Cl)c3)n3nc(N)nc3N2)cc1 (centres undefined)	–	–
CC1CCC(C(C)C)C(OC(=O)C[n+]2cc(-c3ccc(Cl)cc3)n3c2CCC3)C1 (centres undefined)	–	–
SMILES	KCNQ2 pot	KCNQ2 block
O=C(CSc1nnc(-c2cc3ccccc3cc2O)n1Cc1ccco1)c1ccc(F)cc1	–	-5.9
COc1ccc(C(CNC(=O)c2oc3ccc(Br)cc3c2C)N2CCCCC2)cc1 (centres undefined)	–	-6.22
COC(=O)[C@H](Cc1ccccc1)NC(=O)c1cc(COc2c(F)cccc2F)on1	–	–
O=C(NCCN=C1NS(=O)(=O)c2ccccc21)c1ccc2nccnc2c1	–	–
COCCCNC(=O)c1ccccc1N(Cc1ccccc1)S(=O)(=O)c1ccc(OC)cc1	·	–
COc1ccc(N(C)S(=O)(=O)c2ccc3c(c2)CCC(=O)N3)cc1	·	–
CC(C)N(C(=O)COc1ccc(Br)cc1Cl)C(C)C	–	-5.68
Cc1ccccc1-n1nc2c(c1NC(=O)/C=C\c1ccc3c(c1)OCO3)CSC2	–	-6.7
O=[N+]([O-])c1ccc(Nc2nc(N/N=C\c3ccc4c(c3)OCO4)nc(N3CCCCC3)n2)cc1	–	-5.75
CCN1CCN(S(=O)(=O)c2cc(OCC(=O)NC3CCCCC3)c(C)cc2Cl)CC1	10.8	–
CCOc1cc(/C=N/NC(N)=O)cc(Br)c1OCc1ccccc1	–	–
Cc1ccc2nc3c(c(N)c2c1)CCN3C	–	–
COC(=O)CN1C(=S)N(C)C(=O)/C1=C/c1cccs1	·	–
c1ccc(Oc2cccc(OCCCCSc3ncccn3)c2)cc1	–	-6.16
COc1ccc(Nc2nc(N3CCCCC3)c3ccccc3n2)cc1	·	–
COc1ccccc1CNc1ncc(-c2ccc(F)cc2)n1C	–	–
CCC(C)NC(=O)CS(=O)Cc1nc(-c2cccc(C)c2)oc1C (centres undefined)	–	–
COCCCNC(=O)c1ccc2c(c1)OCO2	·	–
CCN1C(=O)[C@@H]2Cc3c([nH]c4ccccc34)C(c3cc(OC)c(OC)c(OC)c3)N2C1=S (some centres undefined)	·	–
CC(=O)N1CCOc2ccc(S(=O)(=O)NCc3ccccc3Cl)cc21	·	–
C/C(=N\NC(=O)c1ccccc1)c1ccc(C)c([N+](=O)[O-])c1	·	–
Cc1ccc(C)c(S(=O)(=O)Nc2ccccc2C(=O)Nc2ccccc2N2CCOCC2)c1	–	-5.98
Cc1ccc(S(=O)(=O)N(CC(=O)N2CCC(C)CC2)c2cccc(C)c2)cc1	–	-6.2
O=C(COC(=O)c1ccc2ccccc2n1)c1ccc(F)cc1	–	–
COc1ccc(CCNC/C=C/c2ccccc2)cc1	–	–
